Most compounds without a hit are left out; they make up all but 1.9% or so of the library.
TNF death inh = TNF-alpha cell death inhibition in Jurkat FADD-/- cells; Jurkat FADD-/- TNF necroptosis rescue, ATP luminescence, 24 h; 0 = TNF only, 100 = no-TNF cells; activation (protection from cell death), % at 10 µM; 220,000 tested, 0.068% active;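 active = activation, meaning protection from cell death, of at least 50% relative to plate controls; inactive = activation below 50%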;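 note: necroptosis triggered by 40 ng/mL TNF-alpha added together with compound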
Hsp70 activator = Hsp70 transcriptional activation, primary screen; 200,000 tested, 0.04% active; activation, % at 10 µM; AID 1203; HeLa Hsp70 promoter luciferase reporter, luminescence; scaled: vehicle 0, proteasome-inhibitor control 100%;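 active = activation above the mean across all tested compounds plus 3 SD, cutoff set per campaign, cut at about 5.5% in these data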;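 note: 100% = MG132 at 30 µM as the positive control and 0% = DMSO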
HSF1 activator = increases HSF-1 driven luciferase reporter signal. NIH3T3-HGL HSF-1 luciferase reporter, MG132, 8 h; 100% = twice DMSO control signal. activation, % at 9 µM. 300,000 tested, 1.7% active;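 active = mean replicate activation of at least 50% with a set share of replicates each reaching 50%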;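 note: 0% = median of the neutral control wells and 100% = twice that signal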
zVAD death inh = blocks zVAD induced death of L929 cells | viability rescue, % at 10 µM | L929 zVAD necroptosis rescue, ATP luminescence, 24 h; with zVAD 60 µM | 220,000 tested, 0.38% active;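 active = activation, scaled between plate controls, above about 75%, limit read from the data; inactive = activation under that limit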;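 note: 0% = zVAD with DMSO and 100% = DMSO alone without zVAD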
Hsp70 act DR = dose-dependent Hsp70 transcriptional activation | shares compounds with Hsp70 activator | HeLa hsp70.1pr-luc reporter, luciferase luminescence | calls only at 99 µM | 70 tested, 10% active | AID 1252;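 active = over 50% activation at some tested dose; inactive = under 50% activation at every tested dose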
zVAD death conf = confirmed blocker of zVAD induced death in L929 cells | 760 tested, 16% active | activation (protection from necroptosis), % at 10 µM | shares compounds with zVAD death inh | L929 zVAD-induced necroptosis rescue, ATP luminescence, 24 h | AID 463117;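 active = mean protection from necroptosis of at least 50% over duplicate tests; inactive = mean protection below 50%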;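 note: 0% = cells with zVAD alone and 100% = vehicle cells without zVAD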
* = called active by the depositor.

For Cc1ccccc1-n1c(/C=C/c2ccccn2)nc2ccccc2c1=O the results were TNF death inh -10, HSF1 activator 19 and zVAD death inh 3.
`CN1C2CCC1/C(=C/c1ccccn1)C(=O)/C2=C\c1ccccn1` gave TNF death inh -1, Hsp70 activator 18*, zVAD death inh 40 and Hsp70 act DR active.
CCc1ccc(NP(=O)(Oc2ccccc2F)Oc2ccccc2F)cc1 was read as TNF death inh 1, Hsp70 activator -1, HSF1 activator -5 and zVAD death inh 2.
`COC(=O)C(=O)N1CC2(C)CNCC(C)(C1)C2=O` gave TNF death inh 0, Hsp70 activator 0, HSF1 activator 7 and zVAD death inh 11.
`O=C1Nc2ccccc2/C1=C/c1cnc[nH]1` gave TNF death inh -22, Hsp70 activator 1, HSF1 activator 66*, zVAD death inh 86* and zVAD death conf 79*.
Screening COC(=O)C[C@]1(C(=O)OC)CN(C#N)N(c2ccc(Cl)cc2)C12c1ccccc1-c1ccccc12 returned TNF death inh -17, Hsp70 activator 12*, HSF1 activator -94, zVAD death inh 10 and Hsp70 act DR inactive.
`CC[C@@H]1C=CC=CC[C@H](C)[C@@H](O)[C@@H](C)C(=O)[C@H](C)[C@@H](O)[C@H](C)C(=O)[C@H](C)[C@@H](O)[C@H](C)C=CC(=O)O[C@H]2[C@@H](C)[C@@H](CC1)O[C@@]1(CC[C@@H](C)[C@@H](C[C@H](C)O)O1)[C@@H]2C` gave HSF1 activator 3.
CCOC(=O)c1c(C)n(Cc2ccc3c(c2)OCO3)c2ccc(O)cc12 was read as TNF death inh -4, Hsp70 activator 0, HSF1 activator 62* and zVAD death inh 0.
For C[C@H]1C[C@@H](C)C(=O)[C@@H]([C@H](O)CC2CC(=O)NC(=O)C2)C1 the results were TNF death inh -2, Hsp70 activator -1, HSF1 activator -73, zVAD death inh 77* and zVAD death conf 80*.
Screening CN1CCN(c2nc3ccccn3c(=O)c2C=C2C(=O)N(C)C(=O)N(C)C2=O)CC1 returned TNF death inh 2, Hsp70 activator 0, HSF1 activator -4 and zVAD death inh 1.
Screening Fc1cccc(F)c1CN1CCN(c2ccc(Cl)cc2)CC1 returned HSF1 activator 60*.

Bioassay records deposited in PubChem by several laboratories.
